Source: PubChem BioAssay (Broad Institute)
PfHsp40 yeast = rescue of yeast from PfHsp40 toxicity, primary screen, S. cerevisiae, ATP luminescence. S. cerevisiae expressing PfHsp40, growth rescue. AID 504582, 2011. growth rescue, % at 12.5 µM. 340,000 compounds, 0.68% hits; in the data active means growth rescue above about 28%, passing the limit was not always enough; inconclusive means no clear call, values can overlap the other calls;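 further: yeast W303a lacking pdr1 and pdr3 grown in galactose medium; growth measured after three days at 30 °C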
PrP 5UTR inh = inhibition of PrP 5' UTR reporter expression; cell-based PrP 5' UTR mRNA reporter, plate reader; inhibition, % (no concentration beside the values); 340,000 compounds, 0.35% hits; in the data active means inhibition above about 52%
FadD28 binding = inhibitors of FadD28 bisubstrate probe binding, primary screen, biochemical, fluorescence polarization, single point | Mycobacterium tuberculosis FadD28 fatty-acid-AMP ligase | inhibition, % at 12.5 µM | 360,000 compounds, 0.22% hits; in the data active means inhibition above about 8.5%, passing the limit was not always enough; inconclusive means no clear call, values can overlap the other calls
TcdB GH inh = TcdB glycohydrolase inhibitors, primary screen, biochemical, single point, plate reader | Toxin B (Clostridioides difficile), P18177 | TcdB glycohydrolase enzymatic assay | inhibition, % at 9.99 µM | 350,000 compounds, 0.24% hits | AID 652162, 2013; in the data active means inhibition above about 10%
BioA inh = M. tuberculosis BioA enzyme inhibitors, primary screen, biochemical, plate reader, single point, HTS; 7,8-diaminopelargonic acid synthase BioA (Mycobacterium tuberculosis); purified M. tuberculosis BioA enzyme; inhibition, % at 9.99 µM; 360,000 compounds, 0.096% hits; AID 602481, 2012; in the data active means inhibition above about 40%; inconclusive means no clear call, values can overlap the other calls
Large screens that a line does not name were inactive. The list is not random: actives were taken first. Their share in the collection is about 1.1%.

O=C(C[C@H]1C[C@@H]2c3cc(NC(=O)C4CCC4)ccc3O[C@@H]2[C@@H](CO)O1)NCc1ccncc1	none (no result: PfHsp40 yeast, PrP 5UTR inh, FadD28 binding)
c1ccc(Nc2cccc(Nc3ccccc3)n2)cc1	PfHsp40 yeast 54.3 (no result: TcdB GH inh)
C[C@@H]1CCCCO[C@@H](CN(C)CC2CCCCC2)[C@H](C)CN([C@H](C)CO)C(=O)c2cc(NC(=O)c3ccccc3)ccc2O1	none (no result: PfHsp40 yeast, PrP 5UTR inh, FadD28 binding)
O=c1c2c(-c3ccc(Cl)cc3)csc2ncn1/N=C/c1cccc([N+](=O)[O-])c1O	PfHsp40 yeast 280.2 (no result: BioA inh)
O=[N+]([O-])c1cccc(-c2csc(Nc3ccccc3)n2)c1	none
COc1cc(OC)cc(-c2cc3nc(C)c(CCC(=O)NC(C)CCc4ccco4)c(C)n3n2)c1 (centres undefined)	none (no result: TcdB GH inh)
FC(F)(F)c1cc(CCN2CCNC[C@H]2Cc2cccc3ccccc23)cc(C(F)(F)F)c1	TcdB GH inh 11
O=C(Nc1ccccn1)c1ccc(C(=O)c2ccccc2)cc1	none
COc1ccc(NC(=O)Nc2ccc3c(c2)C(=O)N([C@H](C)CO)C[C@H](C)[C@@H](CN(C)C(=O)Nc2ccc(F)cc2)OCCCC[C@H](C)O3)cc1	none (no result: PfHsp40 yeast, PrP 5UTR inh, FadD28 binding)
COc1ccc(C(=O)Nc2ccc3ccccc3c2)c(OC)c1	PfHsp40 yeast 59.6
O=C(Nc1ccccc1F)N(Cc1ccc(F)cc1)Cc1nc2ccccc2c(=O)[nH]1	TcdB GH inh 24 (no result: BioA inh)
C[C@H](NC(=O)C[C@@H]1CC[C@@H](NC(=O)C2CC2)[C@@H](CO)O1)c1ccccc1	none (no result: PfHsp40 yeast, PrP 5UTR inh, FadD28 binding)
CCc1ccccc1N(C(=O)c1cccs1)C1C=CS(=O)(=O)C1 (centres undefined)	PfHsp40 yeast 34 (no result: TcdB GH inh)
CCn1c(C)cc(/C=C2\NC(=O)N(CC(=O)Nc3cccc(C)c3)C2=O)c1C	FadD28 binding 10.3 (no result: TcdB GH inh)
CCCCOc1cccc(-c2cc(C(=O)NNC(=S)NCC)c3ccccc3n2)c1	PfHsp40 yeast 47.2 (no result: TcdB GH inh)
S=C1NC[C@H](Cc2ccccc2)N1CCCCC1CCCCC1	PfHsp40 yeast 64
O=C(C[C@H]1CC[C@@H]2[C@H](COC[C@@H](O)CN2C(=O)C2CCCC2)O1)NCc1ccncc1	none (no result: PfHsp40 yeast, PrP 5UTR inh, FadD28 binding)
CN1/C(=C\C(=O)COC(=O)c2ccc([N+](=O)[O-])o2)C(C)(C)c2ccccc21	PfHsp40 yeast 35.9 (no result: BioA inh)
O=C(C[C@H]1C[C@H]2c3cc(NC(=O)c4cccnc4)ccc3O[C@H]2[C@H](CO)O1)NCC(F)(F)F	none (no result: PfHsp40 yeast, PrP 5UTR inh, FadD28 binding)
Nc1ccc(N=Nc2ccccc2O)c(N)c1	none (no result: PfHsp40 yeast, PrP 5UTR inh)
COc1cccc(NC(=O)N[C@H]2CC[C@H](CC(=O)Nc3ccccc3)O[C@@H]2CO)c1	none (no result: PfHsp40 yeast, PrP 5UTR inh, FadD28 binding)
COc1ccc(-c2csc(Nc3ccc(S(N)(=O)=O)cc3)n2)cc1	none (no result: TcdB GH inh)
COc1ccccc1Nc1nnc(SCc2cc(=O)n3ccsc3n2)s1	TcdB GH inh 15
O=C(CN1C(=O)NC2(CCCc3ccccc32)C1=O)c1ccc(Br)cc1 (centres undefined)	FadD28 binding 17
N#C[C@H]1[C@@H](c2ccc(-c3ccccc3)cc2)[C@@H](CO)N1C(=O)Cc1ccncc1	none (no result: PfHsp40 yeast, PrP 5UTR inh, FadD28 binding)
O=C(O)c1cccc(N/N=C/c2cccnc2)c1	none (no result: BioA inh)
CNC(=O)C[C@@H]1CC[C@@H]2[C@H](COC[C@H](O)CN2Cc2ccccc2F)O1	none (no result: PfHsp40 yeast, PrP 5UTR inh, FadD28 binding)
O=c1c2ccccc2sn1-c1ccccc1	none (no result: TcdB GH inh)
Cc1noc(NS(=O)(=O)c2ccc(NC(=O)/C=C/c3ccc(C(C)C)cc3)cc2)c1C	FadD28 binding 25.9
Cc1noc(NS(=O)(=O)c2ccc(NC(=O)Nc3ccc(Cl)c(Cl)c3)cc2)c1C	FadD28 binding 31.2 (no result: TcdB GH inh)
CC(C)NC(=O)Nc1cccc2c1O[C@@H](CN(C)S(=O)(=O)c1ccccc1)[C@@H](C)CN([C@H](C)CO)C2=O	none (no result: PfHsp40 yeast, PrP 5UTR inh, FadD28 binding)
COc1ccc(NC(=O)N[C@@H]2CC[C@H](CCNC(=O)Cc3ccncc3)O[C@@H]2CO)cc1	none (no result: PfHsp40 yeast, PrP 5UTR inh, FadD28 binding)
COC(=O)c1ccccc1NC(=O)COC(=O)c1ccccc1N=Nc1ccc(N(C)C)cc1	PfHsp40 yeast 73 (no result: TcdB GH inh, BioA inh)
Cc1cc(N/N=C/c2ccc(O)cc2O)nc(N2CCOCC2)n1	TcdB GH inh 14.6
O=C(O)c1ccccc1NS(=O)(=O)c1ccc(NN=Cc2ccc(F)cc2)c([N+](=O)[O-])c1	none (no result: TcdB GH inh, BioA inh)
C[C@H](CO)N1C[C@H](C)[C@@H](CN(C)C(=O)C2CC2)Oc2ncc(C#Cc3cccc(F)c3)cc2C1=O	none (no result: PfHsp40 yeast, PrP 5UTR inh, FadD28 binding)
O=C(NC1CCSc2ccccc21)c1cccc(Br)c1 (centres undefined)	PfHsp40 yeast 94.1
CC(C)NC(=O)N1CC(=O)N2[C@H](C1)[C@H](c1ccc(/C=C/c3ccccc3)cc1)[C@@H]2CO	none (no result: PfHsp40 yeast, PrP 5UTR inh, FadD28 binding, BioA inh)
O=C(COC(=O)c1ccc([N+](=O)[O-])o1)Nc1ccc(N2CCOCC2)cc1	PfHsp40 yeast 94.8
Clc1ccc(-c2nc3cnccn3c2Nc2ccc3c(c2)OCO3)cc1	none
Cc1ccc(-c2nc3cc(N)ccc3o2)c(C)c1	none (no result: TcdB GH inh)
CC1=C(C(=O)NC2CC(C)(C)Cc3c2cnn3-c2cccc(F)c2)OCCO1 (centres undefined)	BioA inh 58.4
Cc1noc(C)c1S(=O)(=O)Nc1ccc2c(c1)C(=O)N([C@H](C)CO)C[C@@H](C)[C@H](CN(C)S(=O)(=O)c1cn(C)cn1)OCCCC[C@@H](C)O2	none (no result: PfHsp40 yeast, PrP 5UTR inh, FadD28 binding)
COc1ccc(Br)cc1C(=O)Nc1ccc(O)cc1	TcdB GH inh 24.2
CN1c2ccc(-c3ccccc3)cc2[C@H]2[C@H](CCN2C(=O)NC2CCCC2)[C@@H]1CO	none (no result: PfHsp40 yeast, PrP 5UTR inh, FadD28 binding, TcdB GH inh)
Oc1ccc(/C=N/Nc2ccnc3cc(Cl)ccc23)cc1O	FadD28 binding 12 (no result: BioA inh)
CC(C)(C)c1cc(C=C(C#N)C#N)cc(C(C)(C)C)c1O	PfHsp40 yeast 211
C/C(=N\Nc1cc(C)nc(-c2ccccc2O)n1)c1ccccc1	none (no result: BioA inh)
O=C(c1ccccc1)N(Cc1ccc(F)cc1)Cc1nc2ccccc2c(=O)[nH]1	none (no result: TcdB GH inh)
O=C(NC1CCSc2ccccc21)c1cccc(OC(F)F)c1 (centres undefined)	none
COc1ccc2c3c(n(C)c2c1)[C@H](CO)N(C(=O)NC1CCCC1)CC31CCN(C)CC1	none (no result: PfHsp40 yeast, PrP 5UTR inh, FadD28 binding, BioA inh)
CSc1ncc(Cl)c(C(=O)Nc2nnc(SC/C=C/c3ccccc3)s2)n1	FadD28 binding 15.1
COc1ccccc1S(=O)(=O)N[C@H]1CC[C@H](CCn2cc(C3CCCC3)nn2)O[C@@H]1CO	none (no result: PfHsp40 yeast, PrP 5UTR inh, FadD28 binding, BioA inh)
CN(C(=O)CSc1nnc(-c2ccccc2)n1C)C1CCS(=O)(=O)C1 (centres undefined)	PfHsp40 yeast 44 (no result: BioA inh)
C[C@H](CO)N1C[C@H](C)[C@H](CN(C)CC2CCOCC2)Oc2ncc(C#Cc3cccc(F)c3)cc2C1=O	none (no result: PfHsp40 yeast, PrP 5UTR inh, FadD28 binding)
Cc1ccc(NC(=O)CN2C(=O)N/C(=C/c3cc(C)n(-c4cccc(C(=O)O)c4)c3C)C2=O)cc1	FadD28 binding 48.6 (no result: BioA inh)
CCCCCC(=O)Nc1cc(S(=O)(=O)O)cc2cc(S(=O)(=O)O)cc(O)c12	FadD28 binding 35 (no result: BioA inh)
COCCn1c(C)cc(/C=N/NC(=O)c2cc3ccccc3cc2O)c1C	FadD28 binding 11 (no result: TcdB GH inh, BioA inh)
O=[N+]([O-])c1ccc(N=Nc2c(Cl)cc(O)cc2Cl)cc1	PfHsp40 yeast 175.4 (no result: PrP 5UTR inh)
CO[C@H]1CN(C)C(=O)c2cc(NC(=O)c3cc(C)on3)ccc2OC[C@H](C)N(C)C[C@@H]1C	none (no result: PfHsp40 yeast, PrP 5UTR inh, FadD28 binding)
